The structures appear in SMILES notation. ± gives the standard deviation of the averaged measurements.

For this test, the system named is Caenorhabditis elegans infected with Nematocida parisii. Put plainly: progeny production of N. parisii-infected C. elegans relative to uninfected control; higher = stronger inhibition of microsporidia infection (rescue of reproduction). To be noted: 60 µM; incubation time 5 days; spore dose (spores/uL): 18000. The procedure: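 C. elegans N2 L1 larvae (100 per well, 96-well plate, K-medium with 5x E. coli OP50, 1% DMSO) were infected with Nematocida parisii spores (18,000 spores/uL) that had been pre-incubated for 1 h with each BU-CMD library compound at 60 uM. Plates were incubated 5 days at 21 C with shaking. Progeny were stained with rose bengal, scanned on a flatbed scanner and counted with WorMachine. Progeny number is expressed as % of uninfected DMSO controls on the same plate; three biological replicates per compound; hits were compounds with at least 60% progeny production.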
The compound `COC(=O)[C@@H]1[C@@H](c2ccccc2)[C@]2(c3ccc(OC)cc3)Oc3cc(OC)cc(OC)c3[C@@]23N=C(C2CC2)N[C@@]13O` yielded a progeny production of 8.05 ± 3.6%. As to `CONC(=O)[C@H]1[C@@H](O)[C@@]2(O)c3c(OC)cc(OC)cc3O[C@@]2(c2ccc(OC)cc2)[C@@H]1c1ccccc1`, the progeny production turned out to be 13.2 ± 4.2%.

As to `COC(=O)[C@@H]1[C@@H](c2ccccc2)[C@]2(c3ccc(OC)cc3)Oc3cc(OC)cc(OC)c3[C@@]23N=C(C)N[C@@]13O`, the progeny production came to 14.3 ± 4%.

These data come from the supplement of paper PMC12340860.
